Experimental data taken from PubChem BioAssay (NCATS).
Records with an inconclusive call do not appear. Activity calls are given as the source filed them. Calls follow the shape of the dose curve; as a rule, active = well fitted inhibition curve with a large enough effect; inconclusive = small, poorly fitted or top-dose-only effect; inactive = flat fitted curve, though single readings scatter.

Biological target: Luciferin 4-monooxygenase (Photinus pyralis) (UniProt P08659)
Test: Biochemical firefly luciferase enzyme assay for NPC (AID 624030);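 also: purified P. pyralis luciferase at 10 nM with luciferin and ATP substrate; 0% = DMSO and -100% = full luciferase inhibition by PTC124 control; nearly all actives have a fitted effect of over 70% in size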
Settings: purified P. pyralis luciferase, luminescence, 5 min; series mostly up to 58.6 µM; activity change, negative = inhibition: at the top concentration
Procedure, shortened: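 Purified P. pyralis luciferase at 10 nM in 50 mM Tris Acetate (final), luminescence read within 5 minutes of enzyme addition to compounds. Activity normalised to PTC124 versus DMSO; concentration-response curves classed by r2, magnitude and activity.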

Luciferin 4-monooxygenase (Photinus pyralis), sequence (P08659 whole entry, looked up): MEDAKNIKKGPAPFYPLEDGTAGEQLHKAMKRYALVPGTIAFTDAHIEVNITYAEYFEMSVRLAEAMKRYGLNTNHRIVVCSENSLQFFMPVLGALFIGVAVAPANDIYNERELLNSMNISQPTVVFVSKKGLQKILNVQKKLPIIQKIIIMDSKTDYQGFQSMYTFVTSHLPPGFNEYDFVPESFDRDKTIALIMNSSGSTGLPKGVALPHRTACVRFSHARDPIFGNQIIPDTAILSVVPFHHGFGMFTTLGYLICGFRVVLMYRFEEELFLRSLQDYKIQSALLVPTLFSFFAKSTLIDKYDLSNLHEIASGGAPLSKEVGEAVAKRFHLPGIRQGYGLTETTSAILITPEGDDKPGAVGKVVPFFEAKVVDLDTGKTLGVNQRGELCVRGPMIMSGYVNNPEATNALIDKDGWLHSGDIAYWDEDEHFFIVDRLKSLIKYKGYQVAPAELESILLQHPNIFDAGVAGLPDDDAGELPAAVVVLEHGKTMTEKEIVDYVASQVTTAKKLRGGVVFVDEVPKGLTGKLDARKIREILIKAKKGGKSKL

Activity change, negative = inhibition, inactive:
CCCC(=O)O[C@]1(C(=O)COC(=O)CC)CC[C@@H]2[C@@H]3CCC4=CC(=O)CC[C@]4(C)[C@H]3[C@@H](O)C[C@@]21C 54.4%, CO[C@H]1[C@@H](O)[C@H](N)[C@@H](O[C@H]2O[C@@H]([C@H](C)N)CC[C@H]2N)[C@H](O)[C@@H]1N(C)C(=O)CN 10.6%, CC(C)N(Cc1ccccc1)C(C)C (tested in a mixture with another compound) 0.335%, CC(=O)SC1CC2=CC(=O)CCC2(C)C2CCC3(C)C(CCC34CCC(=O)O4)C12 (stereo not given) -6.55%, CCCCCCC(=O)O[C@@H]1CC[C@H]2[C@@H]3CCc4cc(O)ccc4[C@H]3CC[C@]12C -0.804%, CS(=O)(=O)NC(=O)CCC/C=C\C[C@H]1C(=O)C[C@@H](O)[C@@H]1/C=C/[C@@H](O)COc1ccccc1 -3.59%, CC#CC[C@@H](C)[C@@H](O)/C=C/[C@H]1[C@H]2c3cccc(CCCC(=O)O)c3O[C@H]2C[C@@H]1O 1.74%, CCO[C@@H](Cc1ccc(OCCc2ccc(OS(C)(=O)=O)cc2)cc1)C(=O)O -17.8%, [2H]c1c([2H])c([2H])c2c([nH]c(=S)n2C2CCN(CCCC(=O)c3ccc(F)cc3)CC2)c1[2H] -10.2%, Cc1cccc(C)c1N(CCCc1cccnc1)C(=O)[C@@H](C)N 0.23%, CCC(C)C1OC2(C=CC1C)CC1CC(C/C=C(/C)C(OC3CC(OC)C(OC4CC(OC)C(NC(C)=O)C(C)O4)C(C)O3)C(C)/C=C\C=C3\COC4C(O)C(C)=CC(C(=O)O1)C34O)O2 (stereo not given) -9.07%, CC(C)(C)CC(=O)OCC(=O)[C@@]12OC(C)(C)O[C@@H]1C[C@H]1[C@@H]3CCC4=CC(=O)C=C[C@]4(C)[C@@]3(F)[C@@H](O)C[C@]12C -1.17%, CN1CC[C@H](c2c(O)cc(O)c3c(=O)cc(-c4ccccc4Cl)oc23)[C@@H](O)C1 -13.6%, C[C@@H]1O[C@@]2(CS1)CN1CCC2CC1 -0.752%, Cc1nc2n(c(=O)c1CCN1CCC(c3noc4cc(F)ccc34)CC1)CCC[C@@H]2O -0.576%, O=P(O)(O)OC[C@@H](O)CO -6.86%, CC1(C)C(C(=O)O)N2C(=O)CC2S1(=O)=O (stereo not given) 2.81%, C/C(=C(\CCO)SSCC1CCCO1)N(C=O)Cc1cnc(C)nc1N (stereo not given) 2.26%, C#CC1(OC(C)=O)CCC2C3CCC4=CC(OC(C)=O)CCC4C3CCC21C (stereo not given) -5.11%, CN(Cc1ccc(C(C)(C)C)cc1)c1cccc2ccccc12 -0.503%, Fc1ccc(C2CCNCC2COc2ccc3c(c2)OCO3)cc1 (stereo not given) 8.57%, CCCN(CC)[C@@H](CC)C(=O)Nc1c(C)cccc1C -2.8%, CC1(C)S[C@@H]2[C@H](NC(=O)[C@H](N)c3ccccc3)C(=O)N2[C@@H]1C(=O)OCOC(=O)[C@@H]1N2C(=O)C[C@@H]2S(O)(O)C1(C)C -4.12%, CCOC(=O)CCC(=O)OC1C(OC2C(C)C(OC3CC(C)(OC)C(O)C(C)O3)C(C)C(=O)OC(CC)C(C)(O)C(O)C(C)C(=O)C(C)CC2(C)O)OC(C)CC1N(C)C (stereo not given) -1.9%, CO/N=C(\C(=O)N[C@@H]1C(=O)N2C(C(=O)O)=C(Cn3nnc(C)n3)CS[C@H]12)c1csc(N)n1 0.691%, CO/N=C(\C(=O)N[C@@H]1C(=O)N2C(C(=O)OCOC(=O)C(C)(C)C)=C(C)CS[C@H]12)c1csc(N)n1 1.8%, OCC1OC(OC2C(CO)OC(OC3C(CO)OC(O)C(O)C3O)C(O)C2O)C(O)C(O)C1O (stereo not given) -1.03%, C[N+](C)(CCOc1ccccc1)Cc1cccs1 (tested in a mixture with another compound) -4.67%, CC[C@H]1OC(=O)C[C@@H](O)[C@H](C)[C@@H](O[C@@H]2O[C@H](C)C[C@H](N(C)C)[C@@H]2O)[C@@H](CC=O)C[C@@H](C)C(=O)/C=C\[C@]2(C)O[C@H]2[C@@H]1C 0.104%, O=C(CO)C(O)C(O)C(O)CO (stereo not given) 2.01%, CO[C@@H]1[C@@H](OC2OC(C)C(OC3CC(C)(O)C(O)C(C)O3)C(N(C)C)C2O)[C@@H](CC=O)C[C@@H](C)[C@@H](OC2CCC(N(C)C)C(C)O2)/C=C/C=C/C[C@@H](C)OC(=O)C[C@H]1OC(C)=O (stereo not given in full) -0.0945%, COc1cc(/C=C/C(=O)O[C@H]2CC[C@]34C[C@]35CC[C@]3(C)[C@@H]([C@H](C)CCC=C(C)C)CC[C@@]3(C)C5CCC4C2(C)C)ccc1O (stereo not given in full) -0.729%, CO/N=C(\C(=O)N[C@@H]1C(=O)N2C(C(=O)[O-])=C(C[n+]3cccc4c3CCCC4)CS[C@H]12)c1csc(N)n1 -17.7%, CC(=O)O[C@H]1C[C@@H]2CC[C@@H]3[C@H](CC[C@]4(C)[C@H](OC(C)=O)[C@@H](N5CC[N+](C)(C)CC5)C[C@@H]34)[C@@]2(C)C[C@@H]1N1CC[N+](C)(C)CC1 7.44%, CCN(CC)CCOc1ccc(/C(=C(/Cl)c2ccccc2)c2ccccc2)cc1 6.1%, CCC(=O)C(Cc1ccccc1)(Cc1ccccc1)CC(C)N(C)C (stereo not given) 2.41% [at 123 µM], CC(=O)O[C@]1(C(=O)CO)[C@@H](C)C[C@H]2[C@@H]3CCC4=CC(=O)C=C[C@]4(C)[C@@]3(F)[C@@H](O)C[C@]21C 0.331%, CCC(C)C1OC2(C=CC1C)CC1CC(C/C=C(\C)C(OC3CC(OC)C(OC4CC(OC)C(NC(C)=O)C(C)O4)C(C)O3)C(C)/C=C/C=C3\COC4C(O)C(C)=CC(C(=O)O1)C34O)O2 (stereo not given) (tested in a mixture with another compound) -3.99%, CSCCC(NC(=O)[C@H](Cc1c[nH]c2ccccc12)NC(=O)CNC(=O)[C@H](CCSC)NC(=O)[C@H](Cc1ccc(OS(=O)(=O)O)cc1)NC(=O)[C@@H](N)CC(=O)O)C(=O)N[C@@H](CC(=O)O)C(=O)N[C@@H](Cc1ccccc1)C(N)=O (stereo not given in full) -12.5%

Potency, inactive:
CC(=O)O[C@H](C)OC(=O)[C@@H](C)c1ccc(-c2ccccc2)c(F)c1
